In PubChem BioAssay AID1159580 (chemical genetic matrix, 2015):
Where “and” joins values, the source holds several entries; their conditions need not be identical. Equal entries are not always repeated. Hit rate of the full screen: of about 5,500 compounds, about 2,000 (36%) were called active. About 18% were inconclusive and are not listed. No stated cut-off is given here; in the data, active means normalized growth mostly below about 0.91 (no sharp cut-off); inconclusive means no clear call, values can overlap the other calls; inactive means mostly above about 0.92. Some of the results follow.

Assay: chemical genetic growth profiling, strain panel (AID 1159580);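 further: tested at 20 µM; growth read once vehicle control cultures reached saturation at 30 °C; 1 = growth at the plate median or of vehicle wells; lower values mean less growth of the strain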
Details: S. cerevisiae deletion strains, growth OD

Measured: normalized growth

CN1C(CC(=O)c2ccccc2)CCCC1CC(O)c1ccccc1 (configuration not stated)
inactive: locus YAL013W, strain DEP1, hits give low values 1.01 | locus YAL021C, strain ccr4, hits give low values 0.974 | locus YAL026C, strain drs2, hits give low values 0.976 | locus YAL030W, strain snc1, hits give low values 0.977 | locus YBL061C, strain skt5, hits give low values 0.976 | locus YBR009C, strain hhf1, hits give low values 0.972 | locus YBR021W, strain FUR4, hits give low values 1.02 | locus YBR023C, strain chs3, hits give low values 0.977 | locus YBR171W, strain sec66, hits give low values 0.989 | locus YBR229C, strain ROT2, hits give low values 1.01 | locus YBR231C, strain swc5, hits give low values 0.978 | locus YBR279W, strain paf1, hits give low values 0.984 | locus YCL011C, strain gbp2, hits give low values 0.966 | locus YCL016C, strain dcc1, hits give low values 0.978 | locus YCL029C, strain bik1, hits give low values 0.968 | locus YCL061C, strain MRC1, hits give low values 0.993 | locus YCL069W, strain vba3, hits give low values 0.982 | locus YCR088W, strain abp1, hits give low values 0.984 | locus YDL005C, strain med2, hits give low values 0.98 | locus YDL035C, strain GPR1, hits give low values 1.01 | locus YDL040C, strain nat1, hits give low values 0.976 | locus YDL074C, strain BRE1, hits give low values 1.01 | locus YDL101C, strain DUN1, hits give low values 1.01 | locus YDL134C, strain PPH21, hits give low values 1.01 | locus YDL185W, strain tfp1, hits give low values 0.992 | locus YDL192W, strain arf1, hits give low values 0.991 | locus YDR001C, strain nth1, hits give low values 0.979 | locus YDR069C, strain doa4, hits give low values 0.999 | locus YDR101C, strain arx1, hits give low values 0.97 | locus YDR137W, strain rgp1, hits give low values 0.918 | locus YDR150W, strain NUM1, hits give low values 1.02 | locus YDR159W, strain sac3, hits give low values 0.959 | locus YDR162C, strain NBP2, hits give low values 1.01 | locus YDR195W, strain ref2 0.928 | locus YDR297W, strain sur2, hits give low values 0.98 | locus YDR318W, strain mcm21, hits give low values 0.994 | locus YDR334W, strain swr1, hits give low values 0.975 | locus YDR335W, strain msn5, hits give low values 0.986 | locus YDR388W, hits give low values 0.975 | locus YDR392W, strain spt3, hits give low values 0.934 | locus YDR502C, strain sam2, hits give low values 0.98 | locus YEL003W, strain gim4, hits give low values 0.991 | locus YEL037C, strain rad23, hits give low values 0.984 | locus YEL061C, strain CIN8 (second series), hits give low values 0.966 | locus YEL061C, strain CIN8, hits give low values 1.01 | locus YER015W, strain faa2, hits give low values 0.989 | locus YER016W, strain bim1, hits give low values 0.98 | locus YER110C, hits give low values 0.981 | locus YER111C, strain swi4, hits give low values 0.98 | locus YER155C, strain BEM2 (second series), hits give low values 0.982 | locus YER155C, strain BEM2, hits give low values 1.01 | locus YER167W, strain BCK2, hits give low values 1.02 | locus YFR010W, strain ubp6, hits give low values 0.967 | locus YGL078C, strain dbp3, hits give low values 0.977 | locus YGL086W, strain mad1, hits give low values 0.997 | locus YGL167C, strain pmr1, hits give low values 0.963 | locus YGL173C, strain kem1, hits give low values 0.982 | locus YGL227W, strain vid30, hits give low values 0.962 | locus YGL240W, strain doc1, hits give low values 0.981 | locus YGL248W, strain PDE1, hits give low values 1.02 | locus YGL253W, strain hxk2, hits give low values 0.991 | locus YGR078C, strain PAC10, hits give low values 0.996 | locus YGR135W, strain pre9, hits give low values 0.968 | locus YGR229C, strain SMI1, hits give low values 0.967 | locus YGR252W, strain gcn5, hits give low values 1 | locus YHR013C, strain ard1, hits give low values 0.952 | locus YHR027C, strain rpn1, hits give low values 0.973 | locus YHR030C, strain SLT2, hits give low values 1.01 and 0.976 | locus YHR079C, strain IRE1 (second series), hits give low values 0.985 | locus YHR079C, strain IRE1, hits give low values 0.983 | locus YHR094C, strain hxt1, hits give low values 0.988 | locus YHR129C, strain ARP1, hits give low values 1.01 | locus YHR142W, strain chs7, hits give low values 0.999 | locus YHR200W, strain rpn10, hits give low values 0.989 | locus YIL066C, strain RNR3, hits give low values 1.01 | locus YIL073C, strain SPO22, hits give low values 1.02 | locus YIL125W, strain kgd1, hits give low values 1 | locus YIR030C, strain dcg1, hits give low values 0.993 | locus YJL092W, strain hpr5, hits give low values 0.982 | locus YJL095W, strain BCK1 (second series), hits give low values 0.979 | locus YJL095W, strain BCK1, hits give low values 0.975 and 0.978 | locus YJL115W, strain asf1, hits give low values 0.978 | locus YJL129C, strain trk1, hits give low values 0.974 | locus YJL134W, strain LCB3, hits give low values 1.01 | locus YJL154C, strain vps35, hits give low values 0.97 | locus YJL164C, strain tpk1, hits give low values 0.996 | locus YJL166W, strain qcr8, hits give low values 0.984 | locus YJL168C, strain set2, hits give low values 0.99 | locus YJL187C, strain SWE1 (second series), hits give low values 0.996 | locus YJL187C, strain SWE1, hits give low values 0.975 | locus YJR043C, strain POL32, hits give low values 1 | locus YJR066W, strain TOR1, hits give low values 0.935
